# Spn DPM-DC inh: S. pneumoniae DPM-DC inhibition; purified DPM-DC, PK/LDH coupled NADH fluorescence; calls only at 10 µM; hit rate 0.49% among 65,000; AID 556;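 active = the 320 compounds with the highest percent inhibition in the single-dose primary screen, excluding strongly autofluorescent ones, cut at about 32% in these data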;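 also: kinetic rate of NADH fluorescence loss reporting ADP formed by the decarboxylase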
# Spn PMK inh: S. pneumoniae PMK inhibition | hit rate 0.49% among 65,000 | inhibition, % at 10 µM | purified PMK, PK/LDH-coupled NADH absorbance 340 nm;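 active = top-ranked compounds by inhibition in the single 10 µM screen, taking a fixed number of the strongest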;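 also: 0% = full reaction with DMSO carrier and 100% = background rate without enzyme reaction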
# NADH coupling: inhibition of NAD/NADH coupling enzymes, library profiling. IC50, µM (series often up to 10 µM), for the others: at the top dose inhibition. coupled PK/LDH NADH assays, four targets. hit rate 0.02% among 65,000. AID 774;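 active = single-dose screening hits from any of four coupled enzyme assays that gave an IC50 when retested across doses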;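 also: the DPM-DC format reads NADH fluorescence rather than 340 nm absorbance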
# A340 absorber: absorbance at 340 nm; compound absorbance at 340 nm, fold over control; 65,000 tested, under 10 active; fold change at 10 µM;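 active = at 10 µM dose, initial 340 nm absorbance at least 2 fold that of control wells; inactive = change under 2 fold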;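 also: initial absorbance extrapolated from kinetic A340 decline of NADH oxidation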
# Spn MK inh: S. pneumoniae mevalonate kinase inhibition; purified MK, PK/LDH-coupled NADH absorbance 340 nm; inhibition, % at 10 µM; hit rate 0.48% among 65,000; AID 555;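 active = ranked among the strongest by inhibition in the single 10 µM screen, a fixed top-ranked set picked for dose follow-up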
# Autofluor 339: intrinsic fluorescence of library compounds, ex339/em460 – biochemical, MLSMR library, data from DPM-DC assay, artefact control, profiling panel; compound autofluorescence, ex339/em460 nm, NADH buffer; hits give high values; 1 = no-compound wells, NADH background; fluorescence fold increase at 10 µM; hit rate 5.5% among 65,000;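 active = at 10 µM, mean starting fluorescence two-fold or more over control wells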;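 also: signal is the first read of a kinetic run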
# Active calls of the source: *; i = inactive; . = no result given; + = active, no number. An excerpt weighted towards active compounds, which were near 6.5% of everything screened.
SMILES,Spn DPM-DC inh,Spn PMK inh,NADH coupling,A340 absorber,Spn MK inh,Autofluor 339
C=CCOC(=O)C1=C(C)NC(SCC(=O)Nc2ccc(C)c(Cl)c2)=C(C#N)C1c1ccco1 (stereo not given),.,7,4%,1.1,0,2.3*
CCn1cc(C(=O)NC2CCCCC2C)c(=O)c2ccc(C)nc21 (stereo not given),i,17,9%,1.1,11,1.3
CCOC(=O)c1c(NC(=O)c2nn(CC)cc2Br)c(C#N)cn1-c1ccccc1,i,4,11%,0.99,2,1.1
COc1ccc(-c2ccc(-c3noc(-c4ccccc4F)n3)c(OC)n2)cc1,.,7,7%,1.1,7,3.7*
COc1cc2c(C#N)c(N3CCOCC3)nc(N)c2c(N)n1,.,13,2%,1,0,3.4*
COc1nc(-c2ccc(Cl)cc2)ccc1-c1noc(-c2ccncc2)n1,i,11,7%,1,13,2.8*
COc1ccccc1NC(=O)C1=C(C)Nc2nc(-c3cccs3)nn2C1c1cccnc1 (stereo not given),i,13,6%,1,4,1.1
CCOC(=O)c1ccc(Oc2c(C)oc3c(CN4CCN(C)CC4)c(O)ccc3c2=O)cc1,.,12,10%,1.1,7,3.9*
Cc1cc(NCCCN2CCOCC2)n2c(nc3ccccc32)c1C#N,.,8,15%,1,22,5*
O=C(O)c1[nH]c2ccccc2c1NS(=O)(=O)Cc1ccccc1,i,4,6%,1,3,2.4*
Cc1cc(Nc2ccc(Br)c(C)c2)n2nc(C)nc2n1,i,11,10%,1,8,1.1
COc1ccc(N(Cc2cc3ccccc3[nH]c2=O)C(=O)C2CCCO2)cc1 (stereo not given),i,0,4%,1,12,1.3
O=C(NC12CC3CC(CC(C3)C1)C2)c1ccccc1O,i,6,7%,1,9,2.2*
COc1cc(OC)c(C2CC(=O)N3CN(c4ccccc4)CSC3=C2C#N)cc1OC (stereo not given),i,5,23%,1.1,64*,1.1
Cc1ccsc1C(C(=O)NC1CCCCC1)N(C(=O)c1csnn1)C1CC1 (stereo not given),i,13,8%,0.98,10,1
O=c1c2cc(-c3ccccc3)sc2ncn1/N=C/c1ccco1,i,25,13%,1.1,12,1
CCCCCC(=O)Nc1ccc2oc(-c3cncc(Br)c3)nc2c1,i,7,15%,0.98,9,2.5*
CCOC(=O)C1CCCN(C(=O)CCC(=O)Nc2ccc3nc(N4CCOCC4)cc(C)c3c2)C1 (stereo not given),.,10,9%,1,8,4.7*
CCOC(=O)CC(=O)CSc1nc(-c2cccnc2)ccc1C#N,.,5,2%,1,1,2.1*
Cc1[nH]nc2c1C(c1ccccc1)C1=C(CC(C)(C)CC1=O)N2 (stereo not given),.,14,11%,1.1,8,4.4*
COc1cc(NC(=O)c2cccc3c2C(=O)N(Cc2cccnc2)C3)cc(OC)c1OC,i,0,2%,1.1,7,1.1
N#Cc1c(N)n(CCNC(=O)c2cccs2)c2nc3ccccc3nc12,.,7,4%,0.99,10,3*
O=C(CN1C(=O)COc2ccc(Cl)cc21)N1CCc2ccccc21,i,16,11%,1,11,1.1
CCCC(=O)Nc1ccc2oc(-c3ccncc3)nc2c1,.,10,13%,1.1,16,3.6*
CCOC(=O)N1CCN(S(=O)(=O)c2ccc(C(=O)Nc3nc4ccc(F)cc4s3)cc2)CC1,.,22,15%,1.1,8,4.6*
SMILES,Spn DPM-DC inh,Spn PMK inh,NADH coupling,A340 absorber,Spn MK inh,Autofluor 339
CCN(CC)S(=O)(=O)c1ccc(NC2c3ncccc3C(=O)N2Cc2ccccc2)cc1 (stereo not given),i,12,21%,1.1,50*,1.1
CC(C)CCNC(=O)COc1ccc2c3c(c(=O)oc2c1)CCC3,i,18,15%,1.1,6,3.1*
COc1cc(OC)c(-c2nnc(-c3ccc(OC)c(OC)c3OC)o2)cc1OC,.,19,13%,1.2,7,2.1*
COc1ccc(C(=O)Nc2nncs2)cc1S(=O)(=O)N1CC(c2ccccc2)CC1=O (stereo not given),i,0,1%,1,2,1.1
COC(=O)c1sc2nc(-c3ccco3)ccc2c1N,+,0,24%,1.2,18,2.9*
COC(=O)[C@H](CCSC)NC(=O)Nc1ccc(C)cc1C,i,0,0%,1,0,1.1
Nc1nc2nccc(-c3ccc(Cl)cc3)n2n1,.,17,12%,1.1,7,3.8*
COc1ccccc1-n1cc(C(=O)NCC(=O)N2CCN(c3ccccc3)CC2)c2ccccc2c1=O,i,2,2%,0.99,4,1.3
CCOC(=O)c1cn(CC)c2cc(N3CCSCC3)c(F)cc2c1=O,i,12,17%,1.1,9,2.9*
COc1ccc(-c2oc3ncn4nc(COc5ccccc5)nc4c3c2-c2ccc(OC)cc2)cc1,.,6,6%,1.1,6,2.4*
O=C(O)c1c[nH]c2ccc(S(=O)(=O)N3CCN(c4ccc(F)cc4)CC3)cc2c1=O,i,10,2%,1,0,1.2
CCC(=O)Nc1c(C#N)c2nc3ccccc3nc2n1C1CCCCC1,.,9,9%,1.1,.,2.3*
CN1C(=O)N2CN(C3CCCCC3)CN3C(=O)N(C)C1C23 (stereo not given),i,0,3%,1,10,1.1
CCCCNC(=O)c1cc2c(=O)n3cccc(C)c3nc2n(Cc2ccncc2)c1=N,.,8,6%,1.1,4,3.7*
Nc1c(C(=O)NC2CC2)c2nc3ccccc3nc2n1-c1ccc2c(c1)OCO2,.,2,6%,1.1,10,3.2*
CCN(CCCNC(=O)c1ccc(N2CCCC2=O)cc1)c1cccc(C)c1,i,11,4%,1,0,1
CC(C)N1C(=S)SC2CS(=O)(=O)C=C21 (stereo not given),i,13,8%,1.1,11,1.1
CCCC(C(=O)NC1CCCC1)N(CCCN1CCOCC1)C(=O)c1snc(C(N)=O)c1N (stereo not given),i,11,10%,1,0,2.2*
COc1cc(C(=O)Nc2ccc3c(c2)OCCO3)c(-n2cnnn2)cc1OC,i,10,8%,1,0,1
CCCCC(=O)Nc1nn(CCC)c2nc3ccccc3cc12,i,4,3%,0.99,5,1.4
Cc1cnc(NC(=O)CSc2nnc(-c3cccs3)n2C)s1,i,8,5%,1,8,1.1
CC1CCC(N2CCN(S(C)(=O)=O)CC2)CC1 (stereo not given),i,10,13%,1,29,1.1
Cc1cc(C)nc(NC(=O)NS(=O)(=O)N2CCCCCC2)n1,i,8,6%,1.1,9,1.1
